Measurements taken from PubChem BioAssay AID504406 (Broad Institute, 2011).
Hit rate of the full screen: of about 320,000 compounds, about 190 (0.059%) were called active. Only a selection was taken, and actives are over-represented in it overall. Unmarked numbers belong to inactive results. Rule as the data show it: active = inhibition above about 10% (passing the limit was not always enough); inconclusive = no clear call, values can overlap the other calls.

What follows are compounds tested against UDP-galactopyranose mutase (Mycobacterium tuberculosis (strain ATCC 25618 / H37Rv)) (UniProt P9WIQ1) (assay: M. tuberculosis UGM enzyme inhibitors, primary screen, biochemical, fluorescence polarization, single point (AID 504406)). Settings: purified UGM, fluorescence polarization probe displacement; at 10 µM; active compounds read high.
Chain of UDP-galactopyranose mutase (Mycobacterium tuberculosis (strain ATCC 25618 / H37Rv)) (P9WIQ1 whole entry, looked up): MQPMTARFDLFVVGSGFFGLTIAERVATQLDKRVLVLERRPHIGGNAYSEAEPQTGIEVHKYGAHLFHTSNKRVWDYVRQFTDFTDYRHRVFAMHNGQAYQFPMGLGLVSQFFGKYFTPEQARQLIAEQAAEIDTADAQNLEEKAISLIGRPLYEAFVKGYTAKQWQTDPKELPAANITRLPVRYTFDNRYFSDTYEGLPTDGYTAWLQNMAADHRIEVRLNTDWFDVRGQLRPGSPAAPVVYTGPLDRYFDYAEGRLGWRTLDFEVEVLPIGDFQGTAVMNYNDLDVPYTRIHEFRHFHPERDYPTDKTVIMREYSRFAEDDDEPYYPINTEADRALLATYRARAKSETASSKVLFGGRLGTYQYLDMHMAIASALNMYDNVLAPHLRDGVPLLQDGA
Work on `COc1ccc(NC(=O)CN(Cc2ccccc2)S(C)(=O)=O)cc1OC` yielded an inhibition of -0.501%.
`O=C(c1ccc(Cl)c(S(=O)(=O)N2CCCCCC2)c1)N1CCN(c2ccc(O)cc2)CC1` gave an inhibition of 0.826%.
Work on `CC(C)(C)C1CCC(C(=O)NCC(c2cccs2)N2CCOCC2)CC1` (stereo unspecified) yielded an inhibition of 0.328%.
For `CC(C)Oc1ccccc1C(=O)NC(CO)C(=O)O` (stereo unspecified), the inhibition was -1.15%.
For `COC(=O)C[n+]1cccc2ccccc21`, the inhibition was 13.9% (active).
Compound `CC(C)c1csc(CN2CCC(CO)(Cc3ccccc3)CC2)n1` has an inhibition of 1.24%.
`O=[N+]([O-])c1cc(S(=O)(=O)Nc2cccc(Cl)c2)ccc1N=Nc1c(O)[nH]c2ccccc12` gave an inhibition of 3.07%.
Compound `COC(=O)C1(C)CC1(c1ccccc1)c1ccccc1` (stereo unspecified) has an inhibition of -0.587%.
In the case of `Cc1ccc(S(=O)(=O)NC2CCCCCC2)cc1C(N)=O`, the inhibition is reported as 1.67%.
For `COc1ccccc1CNC(=O)c1ccc(N(C)S(=O)(=O)c2ccc(C)cc2)cc1`, the inhibition was -1.48%.
In the case of `COc1ccc(OC)c(C2N(c3ccccn3)C(=O)C3CCCN32)c1` (stereo unspecified), the inhibition is reported as -1.67%.
`CCOc1ccccc1-n1c(SCC(=O)N2CCCC2)nnc1-c1ccoc1C` gave an inhibition of 0.65%.
`CCOC(CNC(=O)C1CCN(S(=O)(=O)c2ccc3nc4c(c(C(=O)O)c3c2)CC(C)CC4)CC1)OCC` (stereo unspecified) gave an inhibition of -0.608%.
Work on `Cc1cccc(N(CC(=O)Nc2ccc(-c3nc4ccc(C)cc4s3)cc2)S(C)(=O)=O)c1` yielded an inhibition of -2.81%.
In the case of `O=C(CSc1nnnn1-c1ccc(O)cc1)N1N=C(c2ccc3ccccc3c2)CC1c1ccccc1` (stereo unspecified), the inhibition is reported as -0.544%.
Work on `COCCCNC(=O)c1ccc(CNS(=O)(=O)c2ccc(NC(C)=O)cc2)cc1` yielded an inhibition of 0.487%.
For `COc1cc(S(=O)(=O)N(Cc2cccs2)C2CC2)ccc1-n1cnnn1`, the inhibition was -0.867%.
Work on `CN1CCN(S(=O)(=O)c2cccc(C(=O)N3CCc4ccccc43)c2)CC1` yielded an inhibition of 2.67%.
With `COc1ccc(-c2onc3ccc(C(C)=O)cc23)cc1` the inhibition was 12.7% (active).
In the case of `CCN(CC(=O)Nc1cccc(S(N)(=O)=O)c1)Cc1nc2ccccc2c(=O)[nH]1`, the inhibition is reported as 0.435%.
In the case of `Cc1cc(C)n(CCC(=O)N2CCN(S(=O)(=O)c3ccc(C)c(C)c3)CC2)n1`, the inhibition is reported as -2.44%.
`CCN1C(=NCc2ccc(OC)cc2)N[C@@H](CCc2ccccc2)[C@H](C(=O)NCc2ccc(OC)cc2)[C@H]1C` showed an inhibition of 0.311%.
Work on `CCc1ccccc1NC(=S)Nc1cc(OC)c(NC(=O)C(C)C)cc1OC` yielded an inhibition of 0.622%.
`C#CCNC(=O)[C@H](Cc1ccc(C(=O)c2ccccc2)cc1)NC(=O)OC(C)(C)C` gave an inhibition of -0.186%.
`CCc1c(C)[nH]c(=S)c(C#N)c1C` showed an inhibition of 1.29%.
For `Nc1nc(NC(=O)/C=C/c2ccc(F)cc2)nn1-c1ccccc1`, the inhibition was -1.05%.
For `CCOC(=O)c1cc2c(ccn2C)n1CC(=O)N1CCC(C)CC1`, the inhibition was -2.05%.
Work on `CCOC(=O)c1c(NC(=O)CN2C(=O)NC3(CCC(C)CC3)C2=O)sc(C)c1CC` (stereo unspecified) yielded an inhibition of -4.1%.
Compound `CCc1ccc(Nc2n[n+](-c3ccccc3)c(-c3cccc(Cl)c3Cl)s2)cc1` has an inhibition of 1.25%.
In the case of `Oc1ccc2ccc3cccc[n+]3c2c1`, the inhibition is reported as 45.7% (active).
In the case of `COC(=O)c1ccc(NC(=O)CSc2nncn2-c2cccnc2)cc1`, the inhibition is reported as -3.9%.
`Cc1cccc(N(C)C(=O)CN2C(=O)COc3ccc(S(=O)(=O)N4CCCCCC4)cc32)c1` was tested, and the inhibition was -1.26%.
`CC1CC(=O)N(CC(=O)Nc2cccc(Cl)c2)c2ccccc2S1(=O)=O` (stereo unspecified) showed an inhibition of -0.479%.
`O=C1NC(=O)C(c2ccc(Cl)cc2)N1` (stereo unspecified) showed an inhibition of 0.455%.
`Cc1ccc2c(CC(=O)NCc3cccs3)coc2c1` showed an inhibition of -2.27%.
Compound `Cc1ccc(NC(=O)Cc2nnc(SCC(=O)Nc3nncs3)n2C)cc1` has an inhibition of 1.58%.
`CC(=O)N1CC2(C)CN(C(C)=O)CC(C)(C1)C2=O` showed an inhibition of -1.57%.
Work on `COc1cccc(NC(=O)CN(C)CC(=O)c2c(N)n(Cc3ccccc3)c(=O)n(C)c2=O)c1` yielded an inhibition of 3.19%.
`O=C(O)C1CC=CCC1C(=O)NCCc1ccccc1` (stereo unspecified) showed an inhibition of -0.437%.
`CC(NC(=O)c1ccc(S(=O)(=O)Nc2ccccc2)cc1)c1ccc(S(N)(=O)=O)cc1` (stereo unspecified) was tested, and the inhibition was -0.443%.
Compound `CC1CCC2(CC1)NC(=O)N(CC(=O)c1cccn1C)C2=O` (stereo unspecified) has an inhibition of -1.14%.
With `Cc1ccc(CCn2c3c(c4ccccc42)CN(C)CC3)cn1` the inhibition was 0.129%.
With `Cc1nn(C)cc1N1C(=O)c2cccc3c(N)ccc(c23)C1=O` the inhibition was 31.9% (active).
For `CN1C(=O)c2cccc3c(N)ccc(c23)C1=O`, the inhibition was 24.4% (active).
`O=C(CN1C(=O)c2ccc([N+](=O)[O-])cc2C1=O)Nc1nnc(C2CC2)s1` was tested, and the inhibition was 0.737%.
`CCSC1(SCC)N=C(N)C2(C#N)C(c3ccccc3)NC(C)=CC12C#N` (stereo unspecified) was tested, and the inhibition was 0.444%.
`N#Cc1c(N)nc2c3c(sc(=N)c2c1N)NC(=O)CC3c1ccccc1Cl` (stereo unspecified) gave an inhibition of 2.45%.
`COc1ccc(N(CC(=O)NC2CCCCC2)C(=O)CNC(=O)c2ccco2)c(OC)c1` was tested, and the inhibition was 2.4%.
`Cc1noc(C)c1S(=O)(=O)Nc1ccc(C(=O)O)cc1` showed an inhibition of -2.83%.
For `COc1ccnc(Oc2ccccc2)c1-c1ncn[nH]1`, the inhibition was 1.4%.
Compound `Cn1c(=O)cc(OCC(=O)N2CCN(c3ccccc3F)CC2)c2ccccc21` has an inhibition of 0.591%.
In the case of `Oc1ccc(-c2onc3ccc(Cl)cc23)cc1`, the inhibition is reported as -1.19%.
In the case of `Cc1cc(C(=O)OCC(=O)Nc2ccc(F)c(F)c2)c(C)o1`, the inhibition is reported as -0.0838%.
For `O=C(CCCN1C(=O)c2ccccc2C1=O)Oc1ccc(Cl)cc1`, the inhibition was 1.46%.
With `S=C(NCCc1ccccc1)N1CCn2cccc2C1c1ccncc1` (stereo unspecified) the inhibition was 0.92%.
In the case of `COc1ccc2[nH]c(C)c(CCN(Cc3cccs3)C(=S)Nc3ccccc3OC)c2c1`, the inhibition is reported as 12.8% (active).
Compound `COc1ccc(C(C)NC(=O)C23CC4CC(CC(C4)C2)C3)cc1` (stereo unspecified) has an inhibition of 0.347%.
For `Clc1ccc(-c2cc(C3CCNCC3)[nH]n2)c(Cl)c1`, the inhibition was 1.34%.
`C=C(Br)CN1CCN(CC(=C)Br)CC1` showed an inhibition of 2.58%.
`CSCCC(NS(=O)(=O)c1ccc2c(c1)oc(=O)n2C)C(=O)NCc1ccccc1` (stereo unspecified) showed an inhibition of 7.62%.
With `CCOC(=O)C1(CCOc2ccccc2)CCN(Cc2ccc(C#CCCO)cc2)CC1` the inhibition was -2.01%.
`Cc1cc(C)cc(N(CC(=O)NCC2CCCO2)S(=O)(=O)c2c(C)noc2C)c1` (stereo unspecified) gave an inhibition of -1.07%.
With `O=C(OCc1cc(=O)n2ccsc2n1)C1(c2ccc(Cl)cc2)CC1` the inhibition was -0.701%.
Compound `Cc1ccc(C2(c3ccc(C)cc3)NC(=O)N(Cc3c(C)noc3C)C2=O)cc1` has an inhibition of 2.04%.
Work on `CC(C)C[C@@H](COc1ccccc1)N1CCN(CC(C)C)CCC1=O` yielded an inhibition of 1.36%.
`Cc1cc(C(C)(C)C)cc(S(=O)(=O)Nc2ccc(C(=O)O)cc2)c1C` was tested, and the inhibition was 20% (active).
`COC(=O)c1c(NC(=O)COc2ccc(Cl)cc2Cl)sc2c1CC(C)(C)NC2(C)C` gave an inhibition of -3.8%.
With `COc1cccc2cc(/C(C)=N/NC(=O)c3ccco3)oc12` the inhibition was 1.34%.
For `CC(C(=O)O)N1C(=O)c2cccc3cccc1c23` (stereo unspecified), the inhibition was 3.93%.
With `Cc1ccc(S(=O)(=O)N2CCC(C)CC2)cc1C(=O)NCc1ccccn1` the inhibition was -2.55%.
`Cc1nnc(Nc2ccccc2F)s1` was tested, and the inhibition was -1.25%.
With `COc1ccc(N2CCN(S(=O)(=O)CCNC(=O)C34CC5CC(CC(C5)C3)C4)CC2)cc1` the inhibition was -0.995%.
Compound `COc1ccccc1/C=C/C(=O)OCC(=O)NC1CCCCCC1` has an inhibition of -0.893%.
For `CCCCN(C(=O)CCNC(=O)NC12CC3CC(CC(C3)C1)C2)c1c(N)n(CCCC)c(=O)[nH]c1=O`, the inhibition was 3.96%.
`Clc1ccc(-c2cc(COc3ccccc3)no2)cc1Cl` showed an inhibition of 2.39%.
With `CCN(C(=O)CSc1cccc[n+]1[O-])c1ccccc1` the inhibition was 1.75%.
For `CC(=O)c1nn(-c2cccc(Br)c2)cc1C(=O)c1cccc2ccccc12`, the inhibition was 2.24%.
In the case of `CCCCCCCCc1c(O)nc(-n2[nH]c(C)c(CCO)c2=O)[nH]c1=O`, the inhibition is reported as 2.37%.
Work on `Cc1cccc(NC(=O)c2ccc3c(=O)n(CC4CCCO4)c(=S)[nH]c3c2)c1` (stereo unspecified) yielded an inhibition of 0.387%.
For `CCN(Cc1ccncc1)C(=O)CCc1ccccc1`, the inhibition was -1.33%.
In the case of `CCCn1nnnc1NCc1ccc(CC)cc1`, the inhibition is reported as -1.05%.
With `CCN(CC)S(=O)(=O)c1ccc(N2CCCC2)c(NS(=O)(=O)c2cccs2)c1` the inhibition was -0.858%.
`Cn1c(CC2Sc3ccccc3NC2=O)nnc1SCC(=O)c1ccc(Cl)cc1` (stereo unspecified) was tested, and the inhibition was 1.26%.
Compound `CN(C)S(=O)(=O)c1ccc2oc(SCC(=O)Nc3ccccc3F)nc2c1` has an inhibition of -1.09%.
`COc1ccccc1CCC(=O)OCC(=O)N1CCN(S(=O)(=O)c2ccc(C)cc2C)CC1` gave an inhibition of 2.52%.
Compound `Nc1ncc(CN2CCCC(C(=O)Nc3ccc(-c4ccco4)cc3)C2)cn1` (stereo unspecified) has an inhibition of -0.194%.
Compound `Cc1cc(C)n(CCNC(=O)CC2C(=O)NCCN2Cc2ccc(C)o2)n1` (stereo unspecified) has an inhibition of -1.39%.
`COc1ccccc1NC(=O)N1CCCC1C(=O)NCc1cccs1` (stereo unspecified) gave an inhibition of 0.501%.
Compound `CCCCn1c(-c2cccc(C)c2)nc2cc3[nH]c(=O)c(C(C)C)nc3cc21` has an inhibition of -1.53%.
Compound `COc1ccc(-c2nnc(SC(=O)N3c4ccccc4Sc4ccccc43)o2)cc1` has an inhibition of -0.412%.
In the case of `COCCCNC(NC(=O)c1ccc(C)cc1)C(Cl)(Cl)Cl` (stereo unspecified), the inhibition is reported as -0.407%.
